Holding throughout (type): functional
The test system of assay [1] is Plasmodium falciparum. Nature of the assay: GSK_TCMDC: Inhibition of Plasmodium falciparum 3D7 in whole red blood cells, using parasite LDH activity as an index of growth. Test compounds present at 2uM.
For assay [2], the system named is Plasmodium falciparum. Nature of the assay: GSK_TCMDC: Inhibition of Plasmodium falciparum Dd2 in whole red blood cells, using parasite LDH activity as an index of growth. Test compounds present at 2uM.
For another assay, the system named is HepG2. In words: GSK_TCMDC: Percent inhibition of human HepG2 cell line. Test compounds present at 10uM.

As a reminder, the Inhibition is the percentage by which the read-out fell short of the control.

Structures are written as SMILES.

In the case of `O=C(Nc1ccc(F)c([N+](=O)[O-])c1)Nc1cc(C(F)(F)F)ccc1Cl`, the Inhibition in the assay on Plasmodium falciparum [1] is reported as 100%; in the assay on Plasmodium falciparum [2], 86%; in the assay with HepG2, 5%.
In the case of `CCC(C)Oc1ccc2nc(N)nc(N)c2c1Cl` (stereo not drawn), the Inhibition with Plasmodium falciparum [1] is 96%; with Plasmodium falciparum [2], 0%; with HepG2, 57%.
As for `Cc1cc2nc(-c3ccc(/C=C/C(=O)NCCc4ccccc4)cc3)[nH]c2cc1C`, the values for the Inhibition with Plasmodium falciparum [1], in the assay on Plasmodium falciparum [2] and with HepG2 were 98%, 13% and 3%, respectively.
Take `CCOC(=O)c1ccc(-c2cnc(N)c(-c3nc4cccc(C)c4[nH]3)c2)cc1`: the Inhibition in the assay on Plasmodium falciparum [1] is given as 100%; with Plasmodium falciparum [2], 79%; in the assay with HepG2, 43%.
On to `COc1ccc(C)c(Nc2ccnc(Nc3ccc(-c4cnc[nH]4)cc3)n2)c1.Cl`, for which the Inhibition with Plasmodium falciparum [1] amounted to 97%; with Plasmodium falciparum [2], 6%; with HepG2, 40%.
Turning to `Cl.N=C(N)c1ccc(NN=Cc2ccc(Oc3ccc(C(=N)N)cc3)cc2)cc1`, the figures for the Inhibition in the assay with Plasmodium falciparum [1], in the assay on Plasmodium falciparum [2] and in the assay with HepG2 were 99%, 100% and 18%, respectively.
For the molecule `CCCOc1cccc(C(=O)N[C@@H](Cc2ccccc2)[C@H](O)CNCc2cccc(OC)c2)c1`, the Inhibition is 100% in the assay with Plasmodium falciparum [1], 18% in the assay on Plasmodium falciparum [2] and 14% with HepG2.
Take `CCCC1CCNC(C(O)c2ccnc3ccc(OC)cc23)C1.Cl` (stereo not drawn): the Inhibition in the assay on Plasmodium falciparum [1] is listed as 98%; with Plasmodium falciparum [2], 78%; in the assay on HepG2 it was 0%.
Consider `CCOc1c(N2CCN(CCCCNC(=O)c3ccc(NC(=O)c4ccc(Cl)cc4)cc3)CC2)ccc2ccccc12.Cl`, for which the Inhibition in the assay on Plasmodium falciparum [1] is recorded as 100%; in the assay on Plasmodium falciparum [2], 45%; in the assay with HepG2 it was 18%.
As to `O=C(O)C(F)(F)F.c1ccc2c(c1)CN(CC1CCOCC1)CC1(CCN(Cc3c[nH]c4cnccc34)CC1)O2`, the results for the Inhibition in the assay with Plasmodium falciparum [1], in the assay on Plasmodium falciparum [2] and in the assay on HepG2 were 99%, 7% and 21%, respectively.
Taken in the same sequence, the figures for `COc1ccc2nccc([C@@H](O)CN3CCC(NCc4cc5ccccn5n4)CC3)c2c1.O=C(O)C(=O)O` were 99%, 18% and 7%.
As for `O=C(NC1CC1)c1cnc(N2CCC(c3ccccc3)CC2)c(Cl)c1.O=C(O)C(F)(F)F`, the Inhibition in the assay on Plasmodium falciparum [1] was 94%; in the assay on Plasmodium falciparum [2], 95%; with HepG2 it was 6%.
As for `Cc1cccc(Nc2c(-c3cc(Br)ccc3O)nc3ncccn23)c1`, the Inhibition with Plasmodium falciparum [1] is on record as 100%; in the assay on Plasmodium falciparum [2] it was 98%; in the assay on HepG2 it was 0%.
Taken in the same sequence, the figures for `COc1ccc2[nH]c(-c3ccccc3)cc(=NN=Cc3ccncc3)c2c1` were 99%, 27% and 14%.
With `CC(C)(C)c1cc(C(=O)Nc2ccc(C(=N)N)cc2)c(O)c(C(C)(C)C)c1.O=C(O)C(F)(F)F`, the Inhibition with Plasmodium falciparum [1] stood at 100%; in the assay on Plasmodium falciparum [2], 88%; in the assay with HepG2 it was 4%.
With `COc1ccc2ncc(F)c([C@@H](O)CN3CCC(NCc4cc(C#N)c5c(c4)CCO5)CC3)c2n1`, the Inhibition with Plasmodium falciparum [1] is given as 92%; with Plasmodium falciparum [2], 50%; with HepG2, 15%.
For the molecule `O=C(/C=C/c1ccc(Cl)c(Cl)c1)NC1CCC(CN2CCC(c3cc4ccccc4[nH]3)CC2)CC1` (stereo not drawn), the figures for the Inhibition in the assay with Plasmodium falciparum [1], in the assay on Plasmodium falciparum [2] and in the assay with HepG2 were 96%, 0% and 19%, respectively.
`COc1cc(C(C)C)ccc1N1CCN(CCCCNC(=O)c2ccc(NC(=O)c3ccc(Cl)cc3)cc2)CC1`: the Inhibition amounted to 98% with Plasmodium falciparum [1], 81% in the assay on Plasmodium falciparum [2] and 25% with HepG2.
As to `Cc1ccc(NC(=O)c2ccc(Cl)c(Cl)c2)cc1-c1ccc(C(=O)Nc2ccncc2)cc1`, the Inhibition in the assay on Plasmodium falciparum [1] was 99%; in the assay on Plasmodium falciparum [2], 79%; with HepG2, 39%.
As for `Cl.N=C(NCCc1ccc(Cl)cc1)c1ccc(Cl)c(Cl)c1`, the Inhibition is recorded as 100% with Plasmodium falciparum [1], 42% in the assay with Plasmodium falciparum [2] and 43% in the assay on HepG2.
As for `CCCCN1C(=O)C2CC(=O)CC(C3CCCCC3)C2C1=O` (stereo not drawn), the figures for the Inhibition with Plasmodium falciparum [1], in the assay with Plasmodium falciparum [2] and with HepG2 were 97%, 1% and 0%, respectively.
The matching figures for `COc1ccc2nccc(NC(=O)CNCc3ccc(-c4ccccc4)cc3)c2c1`: 100%, 35% and 11%.
`COc1ccc(CCCCN2C(=O)C(c3ccccc3)(c3ccccc3)N=C2N)cc1.O=C(O)C(F)(F)F`: the Inhibition with Plasmodium falciparum [1] came out at 97%; in the assay on Plasmodium falciparum [2], 95%; in the assay on HepG2, 40%.
Taken in the same sequence, the figures for `COCCn1ccc2c3c(N)nc(N)nc3ccc21` were 93%, 29% and 43%.
The matching figures for `N#Cc1ccc(CN2CCC(Oc3ccc(NC(=O)c4cccs4)cc3)CC2)cc1.O=C(O)C(F)(F)F`: 83%, 82% and 10%.
Regarding `Cc1cc(N[C@@H](Cc2ccccc2)C(=O)NCCOc2ccccc2)nc(Nc2ccccc2)n1.O=C(O)C(F)(F)F`, the Inhibition was 100% in the assay on Plasmodium falciparum [1], 63% in the assay with Plasmodium falciparum [2] and 2% in the assay on HepG2.
Turning to `O=C(Nc1ccccc1O)c1ccc(S(=O)(=O)c2ccc(Cl)cc2)cc1`, the Inhibition in the assay on Plasmodium falciparum [1] is listed as 90%; in the assay with Plasmodium falciparum [2], 85%; in the assay on HepG2, 18%.
For the molecule `CCCC/C=C(\Cl)c1ccc(O)c2c1C[C@H]1C[C@H]3[C@H](N(C)C)C(O)=C(C(N)=O)C(=O)[C@@]3(O)C(O)=C1C2=O.Cl`, the Inhibition stood at 90% in the assay on Plasmodium falciparum [1], 98% with Plasmodium falciparum [2] and 16% in the assay on HepG2.
Take `COc1ccc(NC(=O)c2ccc(-c3nc(-c4ccccc4)cs3)cc2)cc1N1CCN(C)CC1.O=C(O)C(=O)O`: the Inhibition with Plasmodium falciparum [1] came to 93%; in the assay on Plasmodium falciparum [2], 13%; with HepG2, 17%.
In the case of `NC(=O)c1ccccc1OCC(=O)Nc1cccc(-c2ccc(-c3nc4cc(C(F)(F)F)ccc4[nH]3)cc2)c1`, the results for the Inhibition in the assay with Plasmodium falciparum [1], in the assay with Plasmodium falciparum [2] and with HepG2 were 92%, 17% and 58%, respectively.
For the molecule `O=C(c1cc(C(=O)NC2CCCCC2)c(=O)n(C2CCCCC2)c1)c1cc(F)ccc1O`, the Inhibition was found to be 99% in the assay with Plasmodium falciparum [1], 98% in the assay with Plasmodium falciparum [2] and 22% in the assay on HepG2.
